ELG1 DNA repair: qHTS screen for small molecules that inhibit ELG1-dependent DNA repair in human embryonic kidney (HEK293T) cells expressing luciferase-tagged ELG1 | HEK293T ELG1-luciferase reporter, luminescence, 16 h; DNA damage induced by 5-fluorouridine | Potency, µM (series often up to 46.1 µM), inactives show at the top dose activity change, negative = inhibition, usual class: inhibitors | 2.3% of 330,000 active | AID 504467, 2011; further: potency means the concentration at half of the fitted maximal effect; nearly all actives have a fitted effect of over 55% in size
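Reporter activity after DNA damage by 5-fluorouridine is monitored. Compound-treated cells incubate 16 hr at 37 °C, then ONE-Glo is added for 30 min before luminescence reading.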
VP16 counter: VP16 counterscreen qHTS for inhibitors of ROR gamma transcriptional activity | Drosophila S2 Gal4-VP16 UAS-luciferase, luminescence, 20 h | Potency, µM (doses to about 53.6 µM), for the others: at the top dose activity, negative = inhibition, usual class: inhibitors | 3.5% of 310,000 active | AID 2546, 2010;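 further: Gal4-VP16 expression switched on by copper sulfate through the metallothionein promoter; potency means the concentration at half of the fitted maximal effect; nearly all actives have a fitted effect of over 50% in size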
TSHR antag: Antagonists of the Thyroid Stimulating Hormone Receptor: HTS campaign. Thyrotropin receptor (Homo sapiens), P16473. TSHR-expressing cells, TSH-stimulated cAMP HTRF, 2 h; active compounds read low. activity change, negative = inhibition, % at 11.5 µM. 0.2% of 330,000 active. AID 504810, 2011;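 active means activity change below a set negative limit, meaning inhibition stronger than a set level, cut at about -70% in these data; inconclusive means activity change between two set negative limits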
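TSHR-expressing cells were treated with compounds, then stimulated with TSH at EC80 (4nM final) for 2 hours at 37 deg C. Cellular cAMP was measured by HTRF competition between lysate cAMP and cAMP-d2 for a cryptate-labelled anti-cAMP antibody.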
RORgamma inh: qHTS for inhibitors of ROR gamma transcriptional activity; Drosophila S2 Gal4-RORgamma UAS-luciferase reporter, 20 h; Potency, µM (doses to about 53.6 µM), inactives show top-dose activity change, negative = inhibition, usual class: inhibitors; 5.4% of 310,000 active; further: potency means the concentration at half of the fitted maximal effect; nearly all actives have a fitted effect of over 60% in size
Target sequence (P51450 whole entry, looked up, the tested form may be a part): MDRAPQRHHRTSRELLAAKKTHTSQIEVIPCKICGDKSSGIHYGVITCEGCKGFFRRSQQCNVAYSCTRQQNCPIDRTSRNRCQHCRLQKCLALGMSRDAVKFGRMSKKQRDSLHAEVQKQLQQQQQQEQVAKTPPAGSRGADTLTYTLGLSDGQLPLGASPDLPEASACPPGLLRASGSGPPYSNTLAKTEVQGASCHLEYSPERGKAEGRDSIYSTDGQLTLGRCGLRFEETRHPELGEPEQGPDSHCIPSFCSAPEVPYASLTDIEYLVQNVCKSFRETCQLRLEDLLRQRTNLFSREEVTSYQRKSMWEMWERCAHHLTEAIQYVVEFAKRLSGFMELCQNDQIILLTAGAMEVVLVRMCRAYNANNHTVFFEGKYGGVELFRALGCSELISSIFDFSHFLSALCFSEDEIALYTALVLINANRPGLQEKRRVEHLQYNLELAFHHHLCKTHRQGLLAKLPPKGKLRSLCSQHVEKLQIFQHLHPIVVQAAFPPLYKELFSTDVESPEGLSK
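Drosophila Schneider cells stably carrying a metallothionein-driven Gal4 DBD–ROR gamma fusion and a UAS-Photinus luciferase reporter were exposed to compound for 1 hr, then induced with copper sulfate (700 uM final) for 20 hr at ambient temperature before luminescence reading.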
Coupling enz: qHTS Assay for Inhibitors of Fructose-1,6-bisphosphate Aldolase from Giardia Lamblia: Coupling assay counterscreen; AID 2472, 2010; coupling enzyme system counterscreen, AmpLite Red fluorescence; 0.67% of 290,000 active; activity change, negative = inhibition, % at 58.2 µM, hits read low; in the data active means activity change below about -30%
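Activity here indicates interference with the coupling reaction, not aldolase inhibition. Compounds at 57.5 uM final met coupling enzymes for 10 min at RT; substrate and AmpLite Red detection followed, with a 525/598 nm fluorescence read after 20 min.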
Starred values were filed as active, the others as inactive; ? = inconclusive; . = no result shown; [ ] = dose if it differs, or a comment. In the library only some 8% were active in any assay of this set; here they are far more common. Unless noted, the call rests on the fitted dose curve; in most records, active means well fitted curve in the direction sought with a large enough effect; inconclusive means small, poorly fitted or top-dose-only effect, or another doubt; inactive means no such curve, though single readings can be large; an effect the other way counts as inactive or inconclusive. On the % scale 0 is the no-effect control and ±100 the full control effect.

SMILES	ELG1 DNA repair	VP16 counter	TSHR antag	RORgamma inh	Coupling enz
O=S(=O)(c1cc(F)ccc1F)N1CCN(C2CCCCC2)CC1	-3%	.	-16	.	2
O=C(c1ccc(-c2ccc([N+](=O)[O-])cc2)o1)N1CCCCC1	?	16µM*	-1	?	0
COc1cc(C(=O)Nc2cccc3c2CCCC3)cc(OC)c1OC	-12%	-8%	-8	31%	1
CC(=O)c1cc(OC(=O)N2CCOCC2)ccc1OC(=O)N1CCOCC1	16%	5%	-5	5%	3
Cc1ccc(OCc2n[nH]c(=S)n2-c2ccc(Cl)cc2)cc1	-1%	3.2µM*	4	-38%[1.91 µM]	3
CSCCC(NC(=O)c1ccco1)C(=O)NC1CCC(C)CC1 (stereo unspecified)	?	.	34	.	.
Cc1ccc(Cl)cc1-n1ncc2c(NNC(=O)c3ccco3)ncnc21	-7%	-2%	3	?	-3
Cc1cccc(N2CCN(C(=O)c3cccc(N4C(=O)C5CC=CC(C)C5C4=O)c3)CC2)c1C (stereo unspecified)	23µM*	?	0	?	0
Cc1ccc(C(=S)NCS(=O)(=O)c2ccc(C)cc2)cc1	5%	8.9µM*	-7	2.8µM*	1
S=c1nn[nH]n1C12CC3CC(CC(C3)C1)C2	-2%	7.1µM*	-4	2.5µM*	8
O=C(COC(=O)c1ccc(F)cc1Cl)NC1CCS(=O)(=O)C1 (stereo unspecified)	9%	.	16	.	.
Clc1ccc(-c2nnc(NC3=NCCCCC3)o2)cc1	?	8.9µM*	-10	6.3µM*	0
CC(=O)Oc1ccc2c(c1)CCC1C2CC[C@]2(C)C(=O)CCC12 (stereo partly specified)	.	6%	.	16%	-2
CN1C(=O)C2(NC(=O)c3ccccc3N2C)c2ccccc21 (stereo unspecified)	-14%	3%	-3	1%	3
COCCNC(=O)c1cccc(OC2CCN(Cc3ccc(Cl)c(F)c3)CC2)c1	-14%	1%	-8	15%	0
CCCc1cc(=O)oc2cc(C)cc(OCC(=O)NCc3ccncc3)c12	1%	-2%	-11	-5%	3
CC1CCCN(c2ncnc3c2cnn3-c2ccccc2)C1 (stereo unspecified)	?	5µM*	3	?	-5
COc1cc(OC)cc(-c2nnc3n2N=C(c2ccccc2OC)CS3)c1	.	0%	.	12%	-8
CCn1c(-c2cc(Cl)ccc2OC)n[nH]c1=S	6%	?	-2	6.3µM*	-1
CCNC(=O)COC(=O)c1cc(-c2ccc(OC)cc2)nc2ccccc12	-4%	-20%	-3	-1%	0
CC(=O)N(C)c1ccc(NC(=S)Nc2ccccc2)cc1	?	25%	5	2%	0
COc1ccccc1NC(=O)CCCN1C(=O)C2CC=CCC2C1=O (stereo unspecified)	2%	0%	-7	1%	.
CCCSc1ccc2nc(-c3ccccc3)cn2c1	?	6.3µM*	-9	2.2µM*	-5
CN(C)c1nc(C=C(C#N)C#N)c(Cl)n1-c1ccc(F)cc1	?	-3%	1	14µM*	0
CN1CCN(c2ncnc3ccc(-c4ccccc4Cl)cc23)CC1	.	?	.	33%	2
SMILES	ELG1 DNA repair	VP16 counter	TSHR antag	RORgamma inh	Coupling enz
Cc1ccsc1C(=O)N(C)CC(=O)N(CC(C)C)c1c(N)n(CC(C)C)c(=O)[nH]c1=O	14%	.	6	.	.
O=C(N/N=C/c1ccncc1)c1cccc([N+](=O)[O-])c1	2%	-2%	0	7%	2
CN1CCN(c2cc3c(nn2)Oc2ccccc2N3C)CC1	.	-5%	.	-22%	.
C[C@H](CO)N1C[C@H](C)[C@@H](CN(C)S(=O)(=O)c2ccccc2)Oc2ccc(NC(=O)Nc3ccc(C(F)(F)F)cc3)cc2C1=O	21µM*	.	-24	.	.
O=C(Nc1cccc(NC(=O)c2ccc(-c3ccc(Br)cc3)o2)c1)c1ccccc1	18µM*	-21%	4	-7%	3
c1ccc(-c2noc(-c3ccco3)n2)nc1	?	?	-3	?	1
COc1ccc(S(=O)(=O)NCC(c2ccc(F)cc2)N2CCN(C)CC2)cc1 (stereo unspecified)	13%	.	9	.	.
CC(C)Cc1cc(CN2CCC(CO)(Cc3cccc(C(F)(F)F)c3)CC2)[nH]n1	5%	?	25	4.5µM*	2
COc1ccc(-c2noc(N3CCC(C(=O)N(C)c4ccccc4)CC3)n2)cc1	-23%	2%	-3	-3%	1
CC(=O)Oc1cc(C(F)(F)F)ccc1C(=O)O	.	-9%[17 µM]	.	6%[16.9 µM]	6
CC(OC(=O)c1cc(S(=O)(=O)N(C)C)ccc1N1CCCC1)C(=O)NCc1ccccc1 (stereo unspecified)	-3%	2%	5	20%	.
Cc1cccc(NC(=O)c2ccccc2O)c1C	?	1.1µM*	22	?	-32*
COc1ccc(-c2oc(NC(=O)CSc3nncn3C)c(C#N)c2-c2ccc(OC)cc2)cc1	18µM*	6%	-22	22%	3
O=C(Nc1ncccn1)C1c2ccccc2Oc2ccccc21	-1%	-1%	22	-16%	1
O=C(O)CSCC(=O)Nc1ccc(C2CCCCC2)cc1	.	3.2µM*	.	2.2µM*	13
CCOc1ccc2[nH]cc(S(=O)(=O)c3ccc(C)cc3)c(=O)c2c1	16µM*	-6%	-6	?	3
Cc1ncc([N+](=O)[O-])n1C[C@H](O)CCl	.	1%[17 µM]	.	14%[16.9 µM]	0
CS(=O)(=O)C1=NSC2=NC(=O)/C(=C\c3cccn3-c3ccccc3Cl)C(=N)N21	-9%	7%	-12	-11%	15
CCCCN(CCCC)S(=O)(=O)c1ccc(C(=O)Nc2nnc(CSC)o2)cc1	-3%	0.89µM*	-8	0.32µM*	15
Cc1cc(C)c(S(=O)(=O)N/N=C/c2ccc([N+](=O)[O-])o2)c(C)c1	14%	20µM*	13	?	-11
COc1cccc(C2Nc3ccccc3C(=O)N2c2ccc(F)cc2)c1O (stereo unspecified)	?	19%	0	-8%	1
Cc1ccsc1/C=N/n1c(-c2cc(-c3ccccc3)n[nH]2)n[nH]c1=S	20%	?	-11	2.8µM*	1
FC(F)(F)c1cc(-c2ccccc2)nc(-n2cncn2)n1	3%	4%[0.365 µM]	-7	-25%	2

Screening data (PubChem BioAssay)
